Out of some 220,000 compounds screened, about 920 (0.42%) were called active. Shown is part of a subset that was picked to be rich in actives. Unmarked numbers belong to inactive results. No stated cut-off is given here; in the data, active means inhibition above about 15%; inactive means the rest.
Target: Transitional endoplasmic reticulum ATPase (Homo sapiens) (UniProt P55072)
Test: inhibitors of human p97 ATPase, primary screen, biochemical (AID 1481);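 further: 0% = DMSO vehicle and 100% = wells lacking enzyme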
Conditions: recombinant p97 ATPase, Kinase-Glo ATP luminescence, 3 h; at 8 µM; stronger effect = higher value

Chain of Transitional endoplasmic reticulum ATPase (Homo sapiens) (P55072 whole entry, looked up): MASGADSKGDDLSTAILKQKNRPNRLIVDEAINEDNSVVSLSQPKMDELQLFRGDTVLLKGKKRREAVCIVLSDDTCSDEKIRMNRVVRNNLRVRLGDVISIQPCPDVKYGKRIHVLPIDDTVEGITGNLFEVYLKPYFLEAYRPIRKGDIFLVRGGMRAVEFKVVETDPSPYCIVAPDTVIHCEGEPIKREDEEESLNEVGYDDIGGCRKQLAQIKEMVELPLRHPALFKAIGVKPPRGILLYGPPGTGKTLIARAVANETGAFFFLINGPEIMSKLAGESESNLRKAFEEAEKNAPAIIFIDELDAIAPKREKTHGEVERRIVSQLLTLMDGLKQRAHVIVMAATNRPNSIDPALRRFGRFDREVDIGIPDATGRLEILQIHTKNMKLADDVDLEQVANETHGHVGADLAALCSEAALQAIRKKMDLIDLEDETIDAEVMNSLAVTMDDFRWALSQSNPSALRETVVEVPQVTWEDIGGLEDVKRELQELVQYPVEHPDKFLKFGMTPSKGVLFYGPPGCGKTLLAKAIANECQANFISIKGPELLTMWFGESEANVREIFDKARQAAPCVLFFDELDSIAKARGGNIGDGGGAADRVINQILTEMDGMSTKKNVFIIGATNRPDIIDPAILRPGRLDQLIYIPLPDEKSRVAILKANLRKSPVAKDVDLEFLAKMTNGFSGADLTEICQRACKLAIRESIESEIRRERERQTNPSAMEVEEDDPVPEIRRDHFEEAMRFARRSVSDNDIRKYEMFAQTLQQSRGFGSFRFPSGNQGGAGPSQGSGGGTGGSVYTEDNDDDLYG

SMILES	inhibition
CC(Sc1cccc[n+]1[O-])C(=O)Nc1cccc(S(=O)(=O)N2CCOCC2)c1 (centres undefined)	4.59%
CN(C)C=NC(=O)c1cccn1-c1ncc(C(F)(F)F)cc1Cl	-5.69%
CCN1CCc2nc(NC(=O)c3cc(F)c(F)cc3Cl)sc2C1	4.45%
CC(=O)Nc1nc2c(s1)C(=O)NCC(C)(C)C2	0.86%
COc1ccccc1N1CC(O)=C(c2nc3ccccc3s2)C1=N	6.21%
CCOc1c(CNCc2ccc(C(=O)O)cc2)cccc1OC	3.61%
O=C(CSC1=Nc2ccccc2C2=NC(CC(=O)NCc3ccco3)C(=O)N12)NCc1ccco1 (centres undefined)	2.33%
Brc1ccc(-c2csc(N/N=C/c3cccnc3)n2)cc1	0.38%
OCCNc1nc2ccccc2n1-c1ncnc2sc3c(c12)CCC3	-5.39%
CC(=O)c1cccc(-n2nnnc2SCC(=O)NNC(=O)C2CCCCC2)c1	-0.28%
Cc1no[n+]([O-])c1COc1ccccc1/C=C1\NC(=S)NC1=O	36% (active)
CCOc1ccc(/C=N/Nc2nncc(-c3ccccc3)n2)cc1OC	0.88%
CN1CCN(c2ccc(S(=O)(=O)N3CCOCC3)cc2NC(=O)CCc2ccccc2)CC1	4%
CN(C)[C@@H]1C(=O)C(C(N)=O)=C(O)[C@@]2(O)C(=O)C3=C(O)c4c(O)ccc(Cl)c4[C@@H](O)[C@H]3C[C@@H]12	23.4% (active)
CC(NC(=S)Nc1ccc(S(N)(=O)=O)cc1)c1ccc2c(c1)OCO2 (centres undefined)	0.42%
C#CCOCCOCCOCCNc1nc(N2CCN(C(=O)C(Cc3ccc(O)cc3)n3cc(C(N)CC(C)C)nn3)CC2)nc(N2CCN(C(=O)C(Cc3ccc(O)cc3)n3cc(C(N)C(C)CC)nn3)CC2)n1 (centres undefined)	14.7% (active)
CCCCN1C(=O)/C(=C(/C#N)C(N)=O)c2ccccc21	1.92%
N#Cc1c(N2CCCCC2)nc(N)c2c(N)nc(SCC(=O)O)cc12	53.6% (active)
CC(CC(=O)Nc1ccccc1)n1ccnc1 (centres undefined)	-4.72%
Cc1cc(C)c2c(n1)nn1c(-n3ccnc3)cc(C)nc21	31.7% (active)
C/C(CCc1ccccc1)=N\NC(=O)c1ccc(CN2CCOCC2)cc1	6.17%
COc1ccccc1C1C(C#N)=C(N)Oc2c1c(-c1ccccc1)nn2-c1ccccc1 (centres undefined)	27.6% (active)
CCOC(=O)N1CCC(c2cc(=O)n(-c3ccccc3)[nH]2)CC1	23% (active)

SMILES	inhibition
CN(C)c1ccc(/C=C/C(=O)c2ccc(C(C)(C)C)cc2)cc1[N+](=O)[O-]	3.04%
O=C(Nc1ccccc1Cl)/C(Cl)=C(\Cl)S(=O)c1ccccc1 (centres undefined)	20% (active)
COc1ccc(Cl)cc1C(=O)NNC(=O)c1nc2nc(C)cc(C)n2n1	23.2% (active)
COc1ccnc(Oc2ccccc2)c1-c1ncn[nH]1	2.16%
O=C(CSc1nc2ccc([N+](=O)[O-])cc2[nH]1)c1ccc(Cl)cc1	2.81%
COc1cccc(NC(=S)C(C#N)=C2N(C)c3ccccc3N2C)c1	4.23%
Oc1c(Cl)cc(Cl)c(Cl)c1Cc1c(O)c(Cl)cc(Cl)c1Cl	31.6% (active)
Oc1ccc(N=Cc2c(O)ccc3ccccc23)cc1	9.71%
CN1CCN(/N=C2/C(=O)Nc3ccc([N+](=O)[O-])cc32)CC1	-0.51%
O=C(CCl)N(Cc1cccc([N+](=O)[O-])c1)c1cccc(Cl)c1	-3.6%
COc1ccc(CCNS(=O)(=O)c2ccc(Cl)s2)cc1OC	-7.85%
O=[N+]([O-])c1cc(Cl)cc(/C=N/NC(=S)Nc2cc(S(=O)(=O)N3CCOCC3)ccc2Cl)c1O	14.6% (active)
CCOc1cc(-c2cc(-c3ccc(OC)cc3)nc(N)c2C#N)ccc1O	2.46%
CN1C(=O)/C(=C\c2cc(Br)cs2)c2ccccc21	7.61%
CCN(c1ccccc1)S(=O)(=O)c1ccc(NC(=O)C(C)(C)C)cc1	0.99%
Nc1ccccc1Sc1ccc(C(F)(F)F)cc1[N+](=O)[O-]	-3.21%
COc1ccccc1CNC(=O)Cn1c(=O)oc2cc(Cl)ccc21	-2.55%
CC(NCc1ccccc1OC1CCCC1)c1ccccc1 (centres undefined)	2.88%
Cc1cc(NC(=O)CCC(=O)N(c2ccccc2)C(C(=O)NC2CCCC2)c2ccncc2)no1 (centres undefined)	3.62%
CN1C(=O)C(CC(=O)Nc2ccccc2)S/C1=N/c1nccs1 (centres undefined)	6.76%
O=C(c1nnc(-c2ccc(Cl)cc2)o1)C1CCCC1	-6.78%
O=C(N/N=C/c1sc(N2CCCCC2)nc1-c1cccs1)c1cccnc1	-2.01%
CC(=O)c1cc(C#N)c(N2CCCCC2)nc1C	-1.2%

SMILES	inhibition
CCc1ccccc1NC(=O)CN(c1ccc(OC)cc1OC)S(=O)(=O)c1ccccc1[N+](=O)[O-]	0.37%
O=C(NCCc1ccccc1)Oc1ccc(Cl)cc1	-1.73%
Nc1nc(SCC(=O)NN(c2ccccc2)c2ccccc2)n[nH]1	-5.25%
COc1cc(/C=C2/C(=O)NN(c3ccc(F)cc3)C2=O)cc([N+](=O)[O-])c1O	6.04%
Cc1ccc(C(=O)N/C(=C/c2cccs2)C(=O)N2CCCCC2)cc1	1.51%
S=c1[nH]nc(-c2ccc(Cl)cc2)n1CC1CCCO1 (centres undefined)	-0.03%
COc1ccc(C(C(=O)NC2CCCCC2)N(C(=O)Cc2c[nH]c3ccccc23)c2ccccc2)cc1OC (centres undefined)	14.6% (active)
COc1ccc(/C=N/N=C2/C(=O)Nc3ccccc32)cc1O	-3.95%
CC1CCN(c2ccc([N+](=O)[O-])c(SCCO)c2)CC1	7.8%
COc1cccc(NC(=S)NCc2ccco2)c1	3.44%
C/C(=N/NC(=S)Nc1ccccc1)c1ccc2c(c1)OCO2	2.26%
COC(=O)Cn1nc(-c2ccccc2)c2cc(Cl)ccc21	-5.36%
Cc1cc(C)c2c(n1)nn1c(N3CCOCC3)cc(C)nc21	5.86%
C=CCc1cccc2cc(C(=O)NC3CCCC3)c(=O)oc12	1.22%
CSc1ccccc1NC(=O)CN(C)CC(=O)Nc1cccc(Br)c1	-6.18%
Cn1c(N)cc(-c2ccc(F)cc2)c(C#N)c1=O	-2.35%
NC(=O)c1ccc(NC(=O)COC(=O)c2c3c(nc4ccccc24)/C(=C\c2ccc4c(c2)OCO4)CCC3)cc1	21.3% (active)
COCC(C)OC(=O)c1c(N)n(CCCN2CCOCC2)c2nc3ccccc3nc12 (centres undefined)	4.25%
CCCCN1C(=O)/C(=C/C=C2/C=Cc3ccccc3N2CC)SC1=S	6.25%
CC(C)Sc1nnc([C@H](Cc2ccccc2)NC(=O)OC(C)(C)C)o1	-6.35%
O=C(COC(=O)c1c2c(nc3ccccc13)/C(=C\c1cccs1)CCC2)Nc1ccccc1Cl	-4.57%
Cn1sc(=O)c2cc(S(=O)(=O)NC3CC3)ccc21	13.5%
Cc1nc(-c2ccccc2)sc1-c1nnc(C2CC2)o1	-11.7%

SMILES	inhibition
Cc1nnc2n1N=C(c1ccc3c(c1)NC(=O)CO3)CS2	4.3%
O=C(CCCn1c(=O)[nH]c2cc(Cl)ccc2c1=O)NCCN1CCN(c2ccccc2)CC1	1.79%
CN(C)c1ccc(NC(=O)CSc2n[nH]c(-c3ccco3)n2)cc1	-3.13%
N=C1C(c2nc3ccccc3s2)=C(O)CN1NC(=O)c1ccc([N+](=O)[O-])cc1	28.3% (active)
CCOc1nc(OCC)nc(-n2cc(-c3ccccc3)nn2)n1	24.2% (active)
Cc1ccccc1Nc1c(-c2ccccc2)nc2ncccn12	4.55%
CCOC(=O)c1ccccc1C(=O)N1CCOCCOCCOCC1	-4.13%
C=CCNCCCCOc1ccccc1	-1.97%
O=C(Nc1cccc(F)c1)c1coc(=O)c(Br)c1	-1.08%
Cc1cc(C(=O)NNC(=O)c2cccc(S(=O)(=O)N3CCOCC3)c2)c2ccccc2n1	-3.18%
COc1ccccc1-n1c(SCC(=O)O)nc2sc3c(c2c1=O)CCC3	-1.29%
Cc1ccc(C(=O)NC2CC(C)(C)NC(C)(C)C2)c(C)c1	-2.82%
CC(C)Cn1c(N)c(C(=O)NCc2cccs2)c2nc3ccccc3nc21	4.74%
C#CCOCCOCCOCCNc1nc(N2CCN(C(=O)[C@H](CCCCN)n3cc([C@@H](N)C(C)CC)nn3)CC2)nc(N2CCN(C(=O)[C@H](Cc3ccc(O)cc3)n3cc([C@@H](N)C(C)CC)nn3)CC2)n1 (some centres undefined)	13.3%
COCC(C)NCc1cc(Br)ccc1OC (centres undefined)	0.25%
COc1ccc(CCNC(=O)CCCCn2c(=O)[nH]c3ccccc3c2=O)cc1OC	4.64%
COc1cc(OC)c(C(=O)Nc2ccccc2-c2ccccc2)cc1OC	0.92%
COc1cc(S(=O)(=O)N2CCOCC2)ccc1NC(=O)COc1ccc(N(C)S(=O)(=O)c2ccc(C)cc2)cc1	10.4%
CC(=O)Nc1ccc(CC#N)cc1	3.27%
Cc1ccc(S(=O)(=O)CC(=O)Nc2c(C)n(C)n(-c3ccccc3)c2=O)cc1	0.73%
